Screening data: PubChem BioAssay, National Center for Advancing Translational Sciences (NCATS)
In the library only some 10% were active in any assay of this set; here they are far more common.
Pf growth 96h = P. falciparum growth inhibition at 96 hour, primary screen for plastid delayed-death inhibitors. P. falciparum luciferase reporter growth, 96 h. Potency, µM (titrated, usually from 28.7 µM), hits mostly inhibitors. 320,000 compounds, 6.9% hits; active means well fitted inhibition curve with a large enough effect; inconclusive means small, poorly fitted or top-dose-only effect, or another doubt; inactive means no such curve, though single readings can be large or run the other way
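Readout is luminescence from an integrated firefly luciferase in P. falciparum. Red cells, 2% hematocrit and 0.05% parasitemia final, were cultured with compound through two parasite generations (96 hours) at 37 C, 5% CO2.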
NS1 function inh = inhibitors of influenza NS1 protein function; Potency, µM (doses to about 46.1 µM); 270,000 compounds, 0.4% hits; AID 2326; further: actives are rising curves; nearly all actives have a fitted effect of over 50% in size
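In this qHTS, NS1 from influenza A is expressed in budding yeast, where it slows growth. Cells are switched from glucose to 2% galactose medium (pH 6.0, -URA), treated with compound, and growth recovery is read at OD600.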
Pf growth 48h = inhibits P. falciparum growth in the first generation, 48 h. P. falciparum luciferase growth in erythrocytes, 48 h. 310,000 compounds, 5.9% hits. Potency, µM (series often up to 28.7 µM), hits mostly inhibitors; active means well fitted inhibition curve with a large enough effect; inconclusive means small, poorly fitted or top-dose-only effect, or another doubt; inactive means no such curve, though single readings can be large or run the other way
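Erythrocytes infected with P. falciparum carrying an integrated firefly luciferase reporter (2% hematocrit, 0.1% parasitemia final) were exposed to compounds in RPMI 1640 with 0.5% Albumax at 37 C, 5% CO2. Growth inhibition was scored as reduced luminescence.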
SARS PLP yeast = inhibitors of SARS-CoV papain-like protease in yeast. S. cerevisiae expressing SARS-CoV PLpro, growth rescue. Potency, µM (doses to about 32.9 µM), usual class: activators. 330,000 compounds, 0.19% hits; further: nearly all actives have a fitted effect of over 55% in size
Hits are given with their value. Unless noted, the call rests on the fitted dose curve.

For CC(NC(=O)c1ccco1)C(=O)N1CCN(S(=O)(=O)c2ccccc2C#N)CC1 (stereo unspecified) the results were Pf growth 96h inconclusive, Pf growth 48h inactive and SARS PLP yeast inactive.
`C[n+]1c(-c2ccccc2)cc(-c2ccc(Cl)cc2)cc1-c1ccccc1` gave Pf growth 96h inconclusive, NS1 function inh inactive, Pf growth 48h 1.7µM and SARS PLP yeast inactive.
`COc1ccc(NC(=O)[C@H](COCc2ccccc2)NC(=O)OC(C)(C)C)cc1` gave Pf growth 96h inconclusive, NS1 function inh inactive, Pf growth 48h inconclusive and SARS PLP yeast inactive.
`Cc1noc(/C=C/c2ccco2)c1S(=O)(=O)N1CCC(C(=O)NC(C)c2ccccc2)CC1` (stereo unspecified) gave Pf growth 96h inconclusive, NS1 function inh inactive and SARS PLP yeast inactive.
For Cc1ccc(-c2cc(-c3ccc(C)cc3)[n+](-c3ccccc3)c(-c3ccc(C)cc3)c2)cc1 the results were Pf growth 96h 0.29µM, Pf growth 48h 0.29µM and SARS PLP yeast inactive.
`CC1CCCC(NC(=O)COC(=O)/C=C/c2ccc([N+](=O)[O-])cc2)C1C` (stereo unspecified) gave SARS PLP yeast inactive.
For CCCc1cc2c(=O)c(-c3ccccn3)c(C)oc2cc1O the results were Pf growth 96h 9.28µM, NS1 function inh inactive, Pf growth 48h inconclusive and SARS PLP yeast inactive.
For CCOC(=O)C1(CCOc2ccccc2)CCN(Cc2ccc(C)s2)CC1 the results were Pf growth 96h 10.4µM, NS1 function inh inactive, Pf growth 48h 13.1µM and SARS PLP yeast inactive.
CC1=C(C)CC(C(=O)NC2CCN(C(C)C)CC2)C(C(=O)O)C1 (stereo unspecified) was read as Pf growth 96h inactive, NS1 function inh inactive, Pf growth 48h inactive and SARS PLP yeast inactive.
`Cc1cc(C)nc(-n2nc(C)cc2NC(=O)CN2CCCC(C)C2)n1` (stereo unspecified) gave Pf growth 96h inactive, NS1 function inh inactive, Pf growth 48h inconclusive and SARS PLP yeast inactive.
`CCN1C(=O)[C@H]2[C@@H](c3ccc(-c4ccc(Cl)c(Cl)c4)cc3)N[C@@](Cc3ccccc3)(C(=O)OC)[C@H]2C1=O` gave Pf growth 96h inconclusive, Pf growth 48h inconclusive and SARS PLP yeast inactive.
CN(C)/C(=N\S(=O)(=O)c1ccc(Cl)cc1)c1ccc(F)cc1 was read as Pf growth 96h inactive, NS1 function inh inactive, Pf growth 48h inactive and SARS PLP yeast inactive.
CC[C@@H](CCC=C(C)C)C(=O)N(Cc1ccccc1)c1ccccc1 was read as Pf growth 96h inconclusive, Pf growth 48h 8.3µM and SARS PLP yeast inactive.
For C[C@H](NC(=O)c1nc[nH]c1C(=O)NCC(=O)OCc1ccccc1)c1ccccc1 the results were Pf growth 96h inactive, NS1 function inh inactive, Pf growth 48h inactive and SARS PLP yeast inactive.
CC(C)OC(=O)CSc1nc(N2CCOCC2)c2c(c1C#N)CC(C)(C)OC2 was read as Pf growth 96h inconclusive, NS1 function inh inactive, Pf growth 48h 4.65µM and SARS PLP yeast inactive.
Screening O=S(=O)(NCc1ccccc1)c1ccc(S(=O)(=O)N(Cc2ccccn2)C2CCCC2)cc1 returned Pf growth 96h inconclusive, NS1 function inh inactive, Pf growth 48h 10.4µM and SARS PLP yeast inactive.
For CCOC(=O)c1c(NC(=O)COC(=O)c2ccc(O)cc2)sc(C(=O)N(C)C)c1C the results were Pf growth 96h inconclusive, NS1 function inh inactive, Pf growth 48h 12µM and SARS PLP yeast inactive.
`COc1ccccc1N(C)S(=O)(=O)c1ccc(C(=O)NCc2ccc3c(c2)OCO3)cc1` gave Pf growth 96h inconclusive, Pf growth 48h 9.3µM and SARS PLP yeast inactive.
COc1ccc(C2=NS(=O)(=O)N(C)C(C(=O)NCc3ccc4c(c3)OCO4)=C2)cc1OC was read as Pf growth 96h inactive, NS1 function inh inactive, Pf growth 48h inactive and SARS PLP yeast inactive.
`O=C1C(Cc2ccccc2)Nc2ncnc(N3CCN(c4ccccc4)CC3)c2N1Cc1ccc(Br)cc1` (stereo unspecified) gave SARS PLP yeast inactive.
COc1ccc(CN2C(=O)C(Cc3ccccc3)Nc3ncnc(N4CCCCC4)c32)cc1 (stereo unspecified) was read as Pf growth 96h 12µM, Pf growth 48h 5.2µM and SARS PLP yeast inactive.
Screening Cc1cc(CN(C)C(=O)CC2C(=O)NCCN2Cc2ccc(-c3ccccc3)cc2)on1 (stereo unspecified) returned Pf growth 96h 10.4µM, NS1 function inh inactive, Pf growth 48h inactive and SARS PLP yeast inactive.
For CC(C)CNC(=O)CSc1ccc(S(=O)(=O)N(C)C2CCCCC2)cn1 the results were Pf growth 96h inactive, Pf growth 48h 9.3µM and SARS PLP yeast inactive.
Screening CC1CCCCC1NC(=O)/C(C#N)=C/c1ccccc1F (stereo unspecified) returned Pf growth 96h 12µM, NS1 function inh inactive, Pf growth 48h inconclusive and SARS PLP yeast inactive.
Screening CCOC(=O)C1(CCc2ccccc2)CCN(Cc2ccc(NC(C)=O)cc2)CC1 returned Pf growth 96h 4.15µM, NS1 function inh inactive, Pf growth 48h inconclusive and SARS PLP yeast inactive.
COCCSc1nc(N)c2c3c(sc2n1)CN(C)CC3 was read as Pf growth 96h 3.7µM, NS1 function inh inactive, Pf growth 48h 5.22µM and SARS PLP yeast inactive.
Screening CCN1CCN(C(=O)NCc2ccccc2)CC1 returned Pf growth 96h inactive, NS1 function inh inactive, Pf growth 48h inactive and SARS PLP yeast inactive.
For Cc1c(-c2ccc(Cl)cc2)[n+](=O)c(-c2ccccc2)cn1[O-] the results were Pf growth 96h inactive, NS1 function inh inactive, Pf growth 48h inactive and SARS PLP yeast inactive.
`COc1cc(/C=C(\C#N)C(=O)Nc2ccc(SC(F)F)cc2)cc(OC)c1OC` gave Pf growth 96h 5.22µM, NS1 function inh inactive and SARS PLP yeast inactive.
`CC(C)Cn1c(N)c(C(=O)COC(=O)Cc2cccc(C(F)(F)F)c2)c(=O)n(C)c1=O` gave Pf growth 96h inconclusive, Pf growth 48h 9.3µM and SARS PLP yeast inactive.
Screening CC1CCC(NC(=O)CSc2ccc(S(=O)(=O)N(C)C)cn2)CC1 (stereo unspecified) returned Pf growth 96h inconclusive, Pf growth 48h inconclusive and SARS PLP yeast inactive.
Screening COc1cc(C)c(CN2CCC(n3nccc3NC(=O)C3CC3)CC2)cc1C returned Pf growth 96h inactive, NS1 function inh inactive, Pf growth 48h inconclusive and SARS PLP yeast inactive.
`N[C@@H](Cc1cccnn1)C(=O)O` gave NS1 function inh inactive.
Screening Cc1noc(/C=C/c2ccco2)c1S(=O)(=O)N1CCC(C(=O)N(C)Cc2ccccc2)CC1 returned Pf growth 96h inactive, NS1 function inh inactive, Pf growth 48h 1.9µM and SARS PLP yeast inactive.
CCC/C(C#CCCN1C(=O)c2ccccc2C1=O)=C1/c2ccccc2C(=O)N1c1ccccc1 was read as SARS PLP yeast inactive.
Screening O=C(Nc1ccc(N2CCN(c3ncccc3C(F)(F)F)CC2)nc1)c1cccs1 returned Pf growth 96h 2.3µM, NS1 function inh inactive, Pf growth 48h 0.37µM and SARS PLP yeast inactive.
Cc1noc(C)c1S(=O)(=O)Nc1ccc2c(c1)C(=O)N([C@H](C)CO)C[C@@H](C)[C@@H](CN(C)Cc1ccc3c(c1)OCO3)O2 was read as SARS PLP yeast inactive.
